Bioassay records from PubChem.
HT1080 IDH1KD tx = qHTS for induction of synthetic lethality in tumor cells producing 2HG: qHTS for the HT-1080-IDH1KD cell line; HT-1080 IDH1 knockdown viability, ATP luminescence, 48 h; Potency, µM (top dose mostly 46.1 µM), usual class: cytotoxic; 360,000 tested, 2% active; AID 686971, 2013
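After a 2 h attachment period, IDH1KD HT-1080 cells took pin-transferred compound for 48 h at 37 °C; ATP-based luminescence after 10 min room-temperature reagent incubation reported viability.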
HT1080-NT tox = qHTS for induction of synthetic lethality in tumor cells producing 2HG: qHTS for the HT-1080-NT fibrosarcoma cell line; Potency, µM (top dose mostly 46.1 µM), most hits filed as cytotoxic; AID 686970, 2013; 360,000 tested, 1.6% active; HT-1080-NT fibrosarcoma viability, CellTiter-Glo ATP luminescence, 48 h;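 further: NT is the 2HG producing partner of a matched IDH1 knockdown line; nearly all actives have a fitted effect of over 55% in size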
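750 cells/well, RPMI + 5% FBS; 2 h settle, compound pin-transfer, 48 h at 37 degrees C. CellTiter-Glo 10 min RT, luminescence. Normalized to DMSO and media-only wells.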
TDP1 cell CPT = qHTS for Inhibitors of human tyrosyl-DNA phosphodiesterase 1 (TDP1): qHTS in cells in presence of CPT; 420,000 tested, 12% active; Potency, µM (top dose mostly 46.2 µM), usual class: inhibitors; chicken DT40 Tdp1-/-;hTDP1 cells + 20 nM CPT, ATP luminescence, 48 h; further: nearly all actives have a fitted effect of over 55% in size
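Chicken DT40 Tdp1-/- cells complemented with human TDP1, 400 cells/well, exposed to compounds plus 20 nM camptothecin for at least 48 h at 37 C; viability read as ATP content by CellTiter-Glo luminescence.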
DT40 TDP1 no CPT = qHTS for Inhibitors of human tyrosyl-DNA phosphodiesterase 1 (TDP1): qHTS in cells in absence of CPT; 420,000 tested, 15% active; DT40 Tdp1-/- hTDP1 cells, no CPT, ATP luminescence, 48 h; Potency, µM (doses to about 46.2 µM), actives largely listed as inhibitors; further: nearly all actives have a fitted effect of over 55% in size
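A cellular qHTS used chicken DT40 cells lacking endogenous Tdp1 but carrying stably transfected human TDP1. Compounds were applied without camptothecin, and cell growth kinetics were judged by ATP-dependent luminescence after ≥48 hr.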
KB-3-1 cytotox = qHTS assay for MDR1-selective chemotherapeutics: Primary screen using the parental adenocarcinoma cell KB-3-1. Potency, µM (top dose mostly 46.1 µM), actives largely listed as cytotoxic. KB-3-1 viability, CellTiter-Glo ATP luminescence, 72 h. 400,000 tested, 1.4% active; further: nearly all actives have a fitted effect of over 60% in size
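KB-3-1 parental drug-naive adenocarcinoma cells in DMEM/10% FBS, incubated 72 h at 37 C with pin-transferred compounds across a concentration series. Viability by CellTiter-Glo luminescence; concentration-response curves fitted after normalization.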
KB-V1 MDR tox = qHTS assay for MDR1-selective chemotherapeutics: Primary screen using the drug-selected MDR subline cells KB-V1. KB-V1 MDR cells viability, CellTiter-Glo, 72 h. 400,000 tested, 3.4% active. Potency, µM (top dose mostly 46.1 µM), hits mostly cytotoxic; further: nearly all actives have a fitted effect of over 60% in size
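KB-V1 MDR subline cells in DMEM (phenol-red free, 10% FBS) exposed to compounds in qHTS concentration series for 72 h at 37 degrees C. Viability read by CellTiter-Glo luminescence; concentration-effect curves fitted after normalization and correction.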
A number is an active result; – = inactive; ? = inconclusive; · = no result given; [ ] = another dose, or the depositor's remark. Rows were chosen to be rich in hits. Some 19% of all compounds tested hit in one or more screens of this group. The call rests on the fitted dose curve; in most records, active means well fitted curve in the direction sought with a large enough effect; inconclusive means small, poorly fitted or top-dose-only effect, or another doubt; inactive means no such curve, though single readings can be large; an effect the other way counts as inactive or inconclusive.

SMILES	HT1080 IDH1KD tx	HT1080-NT tox	TDP1 cell CPT	DT40 TDP1 no CPT	KB-3-1 cytotox	KB-V1 MDR tox
CN1CCN(C(=S)c2cn(Cc3ccccc3)c3ccccc23)CC1	–	–	?	–	–	?
COc1ccc(NC(=O)CN2C(=O)NC3(CCCC3)C2=O)c(OC)c1	–	–	–	–	–	–
Cc1cccc(/C=N/NC(=O)c2cccc(NC(=O)c3ccccc3)c2)n1	–	–	–	–	–	–
CC1CCCC(NC(=O)c2nn(C)c3c2CS(=O)(=O)c2ccccc2-3)C1C (centres undefined)	–	–	?	9.2µM	–	–
CCCCn1c(N)c(N(CC(C)C)C(=O)CCC2CCCCC2)c(=O)[nH]c1=O	–	–	–	–	·	·
CC(CC(=O)O)CC(=O)Nc1nncs1 (centres undefined)	–	–	–	–	–	–
Cc1ccc(CSC2=Nc3ccccc3C3=NC(CC(=O)NCc4cccs4)C(=O)N23)c(C)c1 (centres undefined)	·	·	14.6µM	20.6µM	–	–
O=C(NCCC1=CCCCC1)c1cccc(S(=O)(=O)N2CCCCC2)c1	–	–	?	23µM	–	?
CCN1CCN(c2oc(-c3ccc(COc4ccccc4C)o3)nc2C#N)CC1	·	·	?	?	21µM	–
N#Cc1nc(N2CCCCC2)nc(N(c2ccccc2)c2ccccc2)n1	·	·	11µM	13µM	–	–
COc1ccc(N2CCN(C(=S)Nc3cc(C)ccn3)CC2)cc1	·	·	·	·	–	–
C=CCCC(=O)N1CCC(n2nccc2NC(=O)c2ccccc2C)CC1	–	–	–	–	·	·
COc1ccc(NC(=O)C2CCN(S(=O)(=O)c3cn(C)cn3)CC2)cc1Cl	·	·	–	–	·	·
c1cc(CNc2ccc3c(c2)OCO3)ccn1	–	–	–	–	–	–
CCOC(=O)c1c(C)nc2sc3c(=O)n(-c4ccc(C(C)=O)cc4)nnc3c2c1-c1ccc(Cl)cc1	–	–	?	16.4µM	?	?
CS(=O)(=O)c1cccc(C(=O)Nc2cccc(-c3nc4ccccc4[nH]3)c2)c1	?	?	?	?	–	–
Cc1ccc(S(=O)(=O)NCCc2ccncc2)cc1	–	–	?	–	–	–
COc1ccc(/C=N/NC(=O)c2cccc([N+](=O)[O-])c2)cc1OS(=O)(=O)c1ccccc1	–	–	?	16.4µM	–	–
O=S(=O)(Nc1ccon1)c1ccc(Br)cc1	–	–	–	–	–	–
Cc1cc(C)c(S(=O)(=O)Nc2ccccc2C(=O)N2CCOCC2)c(C)c1	–	–	–	–	–	–
CCOc1cc(-c2c(C#N)c(N)nc3c2CCc2ccccc2-3)ccc1O	?	–	18.4µM	14.6µM	?	23.1µM
CCOC(=O)c1ccc(NC(=O)c2c(-c3c(F)cccc3Cl)noc2C)cc1	·	·	?	?	?	–
COc1ccc(N(C(=O)C(C)C)S(=O)(=O)c2cccs2)cc1	?	–	–	?	–	–
O=C(Nc1cccc2c(=O)cc(-c3nn[nH]n3)oc12)c1ccc(OCCCCc2ccccc2)cc1	·	·	–	–	·	·
CCOC1=C(C#N)CC2(CC1)c1ccccc1-c1ccccc12	–	–	?	23µM	–	?
SMILES	HT1080 IDH1KD tx	HT1080-NT tox	TDP1 cell CPT	DT40 TDP1 no CPT	KB-3-1 cytotox	KB-V1 MDR tox
CC(=O)Nc1cc(O)c2nonc2c1O	·	·	0.63µM	0.71µM	2.6µM	?
Cc1cccc(NC(=O)c2sc3nc(-c4ccccc4)cn3c2C)n1	–	–	?	?	–	21µM
O=c1c2cc([N+](=O)[O-])ccc2sn1-c1ccccc1	–	–	4.6µM	2.9µM	–	–
N#CCN(C(=O)CSc1nnc(C2CC2)n1C1CC1)c1ccccc1	–	–	–	–	–	–
NC(=O)c1ccccc1NC(=O)CSc1nc2ccccc2c(=O)[nH]1	?	13µM	?	–	·	·
O=C(Nc1ccc(N2CCN(C(=O)c3ccco3)CC2)c(Cl)c1)c1c(F)c(F)c(F)c(F)c1F	–	–	15µM	18µM	?	–
C/C(=N\NC(=O)C1CC1)c1ccc(OC(F)F)cc1	–	–	–	–	?	13µM
CC(C)NC(=O)c1ccc(CS(=O)(=O)c2ccc(Br)cc2)o1	–	–	–	–	–	–
COc1cccc(CNC(=O)CN2CCC(c3nc4ccc(C)cc4[nH]3)CC2)c1	–	–	?	?	–	–
CCOc1ccccc1NC(=O)C1CCCN(C(=O)NCc2ccccc2)C1 (centres undefined)	–	–	–	–	–	8.2µM
CN(C)C(=O)CCc1ccc2c3c([nH]c2c1)[C@]1(CCc2ccccc2)[C@@H](C(=O)N2CCCCC2)C[C@H](CC(=O)NCc2ccco2)C(=O)N1CC3	–	–	–	?	–	–
COc1cc(C(=O)Nc2scc(-c3ccccc3)c2C(=O)O)cc(OC)c1OC	–	–	?	13µM	–	?
O=S(=O)(Nc1ccc(-c2ccc(N3CCCCC3)nn2)cc1)c1ccc(OC(F)(F)F)cc1	·	·	?	16.4µM	–	?
COc1cccc2c(=O)cc(C)n(CC(=O)Nc3cccc(C)c3)c12	?	–	?	18µM	–	–
C[n+]1ccc(/C=C/c2ccccc2O)c2ccccc21	?	–	?	?	–	?
